“And” between values parts separate entries of the source, which are not always exact repeats. Equal values may be shown once. In all, about 5,500 compounds went through this assay and about 2,000 (36%) were called active. Roughly 18% stayed inconclusive and do not appear here. Rule as the data show it: active = normalized growth mostly below about 0.91 (no sharp cut-off); inconclusive = no clear call, values can overlap the other calls; inactive = mostly above about 0.92. This is one part of the list.
Assay: chemical genetic growth profiling, strain panel (AID 1159580);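 also: tested at 20 µM; growth read once vehicle control cultures reached saturation at 30 °C; 1 = growth at the plate median or of vehicle wells; lower values mean less growth of the strain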
Details: S. cerevisiae deletion strains, growth OD

Measured: normalized growth

CC(C)NCC(O)c1cc(O)cc(O)c1 (stereo not drawn)
inactive: locus YAL013W, strain DEP1, stronger effect = lower value 1.03 | locus YAL021C, strain ccr4, stronger effect = lower value 0.974 | locus YAL026C, strain drs2, stronger effect = lower value 1 | locus YAL030W, strain snc1, stronger effect = lower value 0.994 | locus YAL040C, strain CLN3, stronger effect = lower value 1.02 | locus YBL061C, strain skt5, stronger effect = lower value 0.991 | locus YBR009C, strain hhf1, stronger effect = lower value 1.01 | locus YBR021W, strain FUR4, stronger effect = lower value 1.02 | locus YBR023C, strain chs3, stronger effect = lower value 0.984 | locus YBR171W, strain sec66, stronger effect = lower value 0.998 | locus YBR229C, strain ROT2, stronger effect = lower value 1 | locus YBR231C, strain swc5, stronger effect = lower value 0.993 | locus YBR279W, strain paf1, stronger effect = lower value 0.992 | locus YCL011C, strain gbp2, stronger effect = lower value 0.982 | locus YCL016C, strain dcc1, stronger effect = lower value 0.976 | locus YCL029C, strain bik1, stronger effect = lower value 0.983 | locus YCL061C, strain MRC1 (second series), stronger effect = lower value 1.01 | locus YCL061C, strain MRC1, stronger effect = lower value 0.991 | locus YCL069W, strain vba3, stronger effect = lower value 0.992 | locus YCR088W, strain abp1, stronger effect = lower value 0.994 | locus YDL005C, strain med2, stronger effect = lower value 1 | locus YDL035C, strain GPR1, stronger effect = lower value 1.01 | locus YDL040C, strain nat1, stronger effect = lower value 0.994 | locus YDL074C, strain BRE1, stronger effect = lower value 1.01 | locus YDL101C, strain DUN1, stronger effect = lower value 1 | locus YDL134C, strain PPH21, stronger effect = lower value 1.01 | locus YDL185W, strain tfp1, stronger effect = lower value 0.964 | locus YDL192W, strain arf1, stronger effect = lower value 0.984 | locus YDR001C, strain nth1, stronger effect = lower value 0.983 | locus YDR069C, strain doa4, stronger effect = lower value 1.01 | locus YDR101C, strain arx1, stronger effect = lower value 1.02 | locus YDR137W, strain rgp1, stronger effect = lower value 0.977 | locus YDR150W, strain NUM1, stronger effect = lower value 0.996 | locus YDR159W, strain sac3, stronger effect = lower value 1.03 | locus YDR162C, strain NBP2, stronger effect = lower value 1.01 | locus YDR195W, strain ref2 0.982 | locus YDR297W, strain sur2, stronger effect = lower value 0.989 | locus YDR318W, strain mcm21, stronger effect = lower value 0.982 | locus YDR334W, strain swr1, stronger effect = lower value 0.974 | locus YDR335W, strain msn5, stronger effect = lower value 1 | locus YDR363W, strain ESC2, stronger effect = lower value 1.05 | locus YDR388W, stronger effect = lower value 1 | locus YDR392W, strain spt3, stronger effect = lower value 0.928 | locus YDR502C, strain sam2, stronger effect = lower value 0.993 | locus YEL003W, strain gim4, stronger effect = lower value 1 | locus YEL037C, strain rad23, stronger effect = lower value 0.989 | locus YEL061C, strain CIN8 (second series), stronger effect = lower value 0.98 | locus YEL061C, strain CIN8, stronger effect = lower value 0.995 | locus YER002W, strain NOP16, stronger effect = lower value 0.991 | locus YER015W, strain faa2, stronger effect = lower value 0.988 | locus YER016W, strain bim1, stronger effect = lower value 0.999 | locus YER110C, stronger effect = lower value 0.973 | locus YER111C, strain swi4, stronger effect = lower value 0.978 | locus YER155C, strain BEM2 (second series), stronger effect = lower value 1 | locus YER155C, strain BEM2, stronger effect = lower value 1 | locus YER167W, strain BCK2, stronger effect = lower value 0.995 | locus YFR010W, strain ubp6, stronger effect = lower value 0.992 | locus YGL078C, strain dbp3, stronger effect = lower value 0.969 | locus YGL086W, strain mad1, stronger effect = lower value 1.01 | locus YGL167C, strain pmr1, stronger effect = lower value 0.991 | locus YGL173C, strain kem1, stronger effect = lower value 1 | locus YGL227W, strain vid30, stronger effect = lower value 0.995 | locus YGL240W, strain doc1, stronger effect = lower value 1.01 | locus YGL248W, strain PDE1, stronger effect = lower value 1 | locus YGL253W, strain hxk2, stronger effect = lower value 0.974 | locus YGR135W, strain pre9, stronger effect = lower value 0.949 | locus YGR229C, strain SMI1, stronger effect = lower value 1.03 | locus YGR252W, strain gcn5, stronger effect = lower value 0.963 | locus YHR013C, strain ard1, stronger effect = lower value 0.961 | locus YHR027C, strain rpn1, stronger effect = lower value 1.02 | locus YHR030C, strain SLT2, stronger effect = lower value 1.01 and 0.952 | locus YHR079C, strain IRE1 (second series), stronger effect = lower value 0.988 | locus YHR079C, strain IRE1, stronger effect = lower value 0.964 | locus YHR094C, strain hxt1, stronger effect = lower value 1 | locus YHR129C, strain ARP1, stronger effect = lower value 1 | locus YHR142W, strain chs7, stronger effect = lower value 0.967 | locus YHR200W, strain rpn10, stronger effect = lower value 0.985 | locus YIL066C, strain RNR3, stronger effect = lower value 0.997 | locus YIL073C, strain SPO22, stronger effect = lower value 0.938 | locus YIL125W, strain kgd1, stronger effect = lower value 1.01 | locus YIR030C, strain dcg1, stronger effect = lower value 0.978 | locus YJL092W, strain hpr5, stronger effect = lower value 0.988 | locus YJL095W, strain BCK1 (second series), stronger effect = lower value 0.994 | locus YJL095W, strain BCK1, stronger effect = lower value 0.986 and 0.963 | locus YJL115W, strain asf1, stronger effect = lower value 0.977 | locus YJL129C, strain trk1, stronger effect = lower value 0.983 | locus YJL134W, strain LCB3, stronger effect = lower value 1.01 | locus YJL154C, strain vps35, stronger effect = lower value 1.02 | locus YJL164C, strain tpk1, stronger effect = lower value 0.993 | locus YJL166W, strain qcr8, stronger effect = lower value 0.974 | locus YJL168C, strain set2, stronger effect = lower value 0.999 | locus YJL187C, strain SWE1 (second series), stronger effect = lower value 0.995 | locus YJL187C, strain SWE1, stronger effect = lower value 0.987
